BJeLR lethal: kills HRASV12-expressing BJeLR cells | 300,000 tested, 0.17% active | inhibition, % (concentration not given with the values) | AID 1554 | BJeLR (HRASV12) viability, CellTiter-Glo ATP luminescence, 48 h; in the data active means inhibition above about 50%
DUSP3 inh: blocks human VHR1 dual specificity phosphatase; recombinant VHR phosphatase, pNPP absorbance; inhibition, % at 13.3 µM; 290,000 tested, 0.52% active; AID 1654; in the data active means inhibition above about 50%
ugtP null kill: growth inhibition of S. aureus ugtP deletion strain. S. aureus RN4220 ugtP deletion, OD600 growth, 16 h. growth inhibition, % (concentration not given with the values). 330,000 tested, 0.54% active; in the data active means growth inhibition above about 68%
PrPC TRFRET: cell surface PrPC inhibition, primary TR-FRET screen; TR-FRET read-out; inhibition, % at 13.8 µM; 370,000 tested, 0.43% active; AID 720596; in the data active means inhibition above about 24%
3CLpro inhibitor: SARS-CoV 3CLpro protease inhibition; AID 1706; inhibition, % at 6 µM; recombinant SARS-CoV 3CLpro, quenched FRET peptide cleavage; 290,000 tested, 0.14% active; in the data active means inhibition above about 12%
Sa RN4220 lethal: kills Staphylococcus aureus RN4220; S. aureus RN4220 growth, OD600, 16 h; 330,000 tested, 0.33% active; inhibition, % (no concentration beside the values); in the data active means inhibition above about 85%
PrPC TRFRET cf: cell surface PrPC inhibition, TR-FRET confirmation | 1,500 tested, 65% active | inhibition, % at 13.8 µM | AID 743200 | cell surface PrPC level | shares compounds with PrPC TRFRET; in the data active means inhibition above about 25%
LD9 cytotox: kills or reduces viability of LD9 cells in PrPc counter-screen; AID 743201; LD9 cells cytotoxicity, luminescence viability; 1,500 tested, 29% active; inhibition, % at 13.8 µM; shares compounds with PrPC TRFRET; in the data active means inhibition above about 9.5%
Numbers stand for hits; 0 = inactive; ? = inconclusive; - = no result shown; ! = a repeat was not active. This is a sample that favours compounds with a hit; in the whole collection about 1.4% have one here.

SMILES	BJeLR lethal	DUSP3 inh	ugtP null kill	PrPC TRFRET	3CLpro inhibitor	Sa RN4220 lethal	PrPC TRFRET cf	LD9 cytotox
CCN1C(=O)C2C(c3ccc(C)cc3)N3C(=O)N(c4cccc(Br)c4)C(=O)[C@@]3(CC)C2C1=O (some centres undefined)	-	-	0	-	-	0	-	-
COc1ccc2c(c1)CCC1C2CC[C@]2(C)C(C(C)=O)CC12 (some centres undefined)	-	-	0	-	-	0	-	-
Cc1cc(C=C2C(=N)N3N=C(C(C)C)SC3=NC2=O)c(C)n1-c1ccccc1	-	-	0	-	-	0	-	-
Cc1ccc([N+](=O)[O-])cc1N(CC(=O)NC1CCCC1)S(C)(=O)=O	-	0	0	0	0	0	-	-
Cc1cccc(C2C3C(=O)N(Cc4ccccc4)C(=O)C3[C@]3(Cc4ccc(Cl)cc4)C(=O)N(c4cccc(Br)c4)C(=O)N23)c1 (some centres undefined)	-	-	0	-	-	0	-	-
NC1C(O)OC(CO)C(O)C1O (centres undefined)	-	-	0	-	-	0	-	-
O=C(O)CSc1ncnc2scc(-c3ccc(Br)cc3)c12	0	0	0	27	0	0	0	0
CC(C)(O)/C=C/C(=O)C(C)(O)C1C(O)CC2(C)C3CC=C4C(C=C(O)C(=O)C4(C)C)C3(C)C(=O)CC12C (centres undefined)	-	-	-	34.5	-	-	32.7	13.5
COc1ccc(-c2oc3ccc(-c4cc(OC)c(OC)c(OC)c4)cc3c2-c2ccc(OC)cc2)cc1	0	-	0	0	-	0	-	-
CCOC(=O)c1c(/N=C/N(C)C)sc(/C=N/Nc2ccccc2)c1-c1ccccc1	0	0	-	54	0	-	40	0
O=C1ON=C(c2ccccc2)/C1=C\c1ccco1	0	0	0	0	0	0	-	-
O=[N+]([O-])c1c(Nc2cccc(O)c2)cc(Cl)c2nonc12	79	0	-	85	0	-	92	98
CCCCCCCC/C=C\CCCCCCCC(=O)NCCc1ccc(O)c(O)c1	-	-	-	83	-	-	44	65
CC(=O)OC[C@]12CC[C@H]3[C@@](C)(CC[C@H]4C(C)(C)CCC[C@]34C)[C@@H]1CC(C1=CC(=O)OC1O)O2 (some centres undefined)	-	-	-	54.3	-	-	82.7	98.5
COC(=O)C1=C(c2cccc(OCc3ccccc3)c2)CC2CCC1N2C(=O)NCc1ccccc1 (centres undefined)	-	-	0	-	-	0	-	-
C=C1c2cccc(O)c2C(=O)C2C(=O)[C@]3(O)C(=O)C(C(N)=O)C(=O)[C@@H](N(C)C)[C@@H]3[C@@H](O)[C@H]12 (some centres undefined)	-	-	-	40	-	-	0	0
Cc1cccc(NS(=O)(=O)c2ccc3oc(=O)ccc3c2)c1C	0	0	0	37	0	0	0	0
COc1ccc2c(c1O)-c1c(OC)c(OC)cc3c1C(C2)N(C)CC3 (centres undefined)	-	-	0	-	-	0	-	-
Cc1ccc(NC(=O)c2cc(S(=O)(=O)N(C)C)ccc2N2CCCC2)cc1F	0	0	0	63	0	0	54	0
CC1=Nc2ccc(C)cc2/C1=C/c1c(N)n2oc(C)cc2nc1=O	0	0	0	45.6!	0	0	0	0
C#CCOCCOCCOCCNc1nc(N2CCN(C(=O)C(CC(N)=O)n3cc(C(N)C(C)CC)nn3)CC2)nc(N2CCN(C(=O)C(CC(N)=O)n3cc(C(N)C(C)CC)nn3)CC2)n1 (centres undefined)	-	-	0	-	-	0	-	-
COC(=O)[C@@]12CCCCN1C(c1ccc(-c3cccc(Cl)c3)c(OC)c1)C1C(=O)N(C)C(=O)C12 (some centres undefined)	-	-	0	-	-	0	-	-
CN(C)C(N)=NCCCC(N)C(=O)O (centres undefined)	-	-	0	-	-	0	-	-
C=C1C(=O)[C@]23C[C@H]1CC[C@H]2[C@]1(C)[C@@H](OC(C)=O)CC[C@@](C)(C(=O)OC)[C@H]1C[C@@H]3OC(C)=O	-	-	-	0	-	-	-	-
COc1ccc(CCNC(=O)C(=Cc2cccnc2)NC(=O)c2ccccc2)cc1OC	-	-	0	-	-	0	-	-
SMILES	BJeLR lethal	DUSP3 inh	ugtP null kill	PrPC TRFRET	3CLpro inhibitor	Sa RN4220 lethal	PrPC TRFRET cf	LD9 cytotox
CC(C)[C@H](NC(=O)N1CC(=O)Nc2ccccc21)C(=O)Nc1nccs1	0	0	0	0	0	0	-	-
c1ccc2c(c1)nc(N1CCOCC1)c1nncn12	0	0	0	104	0	0	0	0
O=C(Nc1ccncc1)c1cccc(S(=O)(=O)N2CCc3ccccc32)c1	0	-	0	24.5	-	0	25.5	12.6
CN(C)S(=O)(=O)c1ccc(N2CCCC2)c(C(=O)Nc2ccccc2)c1	0	-	0	42	-	0	41	0
COc1ccc(Cl)cc1NC(=O)CN1CCCCCC1	0	0	0	0	0	0	-	-
OCCC1CC(O)C(O)[C@@]2(Cc3ccccc3O2)O1 (some centres undefined)	-	-	0	-	-	0	-	-
Cc1cc(O)cc(O)c1/C=N/NC(=O)c1ccc2c(c1)OCCO2	-	-	-	32	-	-	25	21
Cc1ccc2[nH]c3c(=S)nc[nH]c3c2c1	0	0	0	129	0	0	147	0
COc1ccc2[nH]c3c(NCCC4=CCCCC4)ncnc3c2c1	?	0	0	41	0	0	40	22
O=C1C(=O)N(CCN2CCOCC2)C(c2cccnc2)C1=C(O)c1ccc(Cl)cc1 (centres undefined)	-	-	0	-	-	0	-	-
CCc1cccc(CC)c1NC(=O)CO/N=C(\C)c1cccs1	0	0	-	35	0	-	30	0

Source: PubChem BioAssay
